In the library only some 3.6% were active in any assay of this set; here they are far more common.
PI5P4Ka inh = qHTS for Inhibitors of phosphatidylinositol 5-phosphate 4-kinase (PI5P4K); hit rate 1.2% among 330,000; PI5P4Kalpha enzyme, ADP-Glo luminescence, 60 min; stronger effect = lower value; Phosphatidylinositol 5-phosphate 4-kinase type-2 alpha (Homo sapiens), P48426; max response, %; AID 652105, 2013; active = max response of -50% or lower; inconclusive = between -30% and -50%; inactive = -30% or higher; note: value at the top dose of about 77 µM; % is set by controls: 0 for no effect and ±100 for the full control effect
Target sequence (P48426 whole entry, looked up): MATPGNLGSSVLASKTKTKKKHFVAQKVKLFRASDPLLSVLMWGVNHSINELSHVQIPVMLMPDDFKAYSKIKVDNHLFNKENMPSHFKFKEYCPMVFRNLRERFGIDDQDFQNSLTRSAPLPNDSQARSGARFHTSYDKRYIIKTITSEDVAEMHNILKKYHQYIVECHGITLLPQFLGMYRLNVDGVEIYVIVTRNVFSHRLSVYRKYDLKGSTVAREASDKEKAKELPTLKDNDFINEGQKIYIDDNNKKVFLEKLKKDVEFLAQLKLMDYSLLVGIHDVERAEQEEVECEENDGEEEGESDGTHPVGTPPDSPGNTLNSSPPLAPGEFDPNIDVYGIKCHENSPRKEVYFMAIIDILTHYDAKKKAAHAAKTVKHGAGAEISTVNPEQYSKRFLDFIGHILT
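Luminescence from ADP-Glo served as readout of PI5P4Kalpha activity in a qHTS format. Reaction: enzyme, substrate, compound, ATP at 5 microM final, 60 min at RT.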
VDR inh = Inhibitors of the vitamin D receptor (VDR): qHTS. Vitamin D3 receptor (Homo sapiens), P11473. VDR-SRC2-3 peptide fluorescence polarization, 2 h. Potency, µM, without a hit: max response, negative = inhibition, hits mostly inhibitors. hit rate 0.93% among 400,000; note: potency is the fitted concentration of half-maximal effect; % is set by controls: 0 for no effect and ±100 for the full control effect
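VDR–SRC2-3 interaction, FP format. Cmpds 23 nl via pintool, brief spin, 2 h ambient incubation.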
KAT2A inh = qHTS Assay for Inhibitors of GCN5L2; Histone acetyltransferase KAT2A (Homo sapiens), Q92830; GCN5L2 HAT assay, ThioGlo1 CoA-SH fluorescence; Potency, µM (series often up to 58.9 µM), without a hit: at the top dose activity change, negative = inhibition, usual class: inhibitors; hit rate 0.21% among 390,000; note: potency is the fitted concentration of half-maximal effect; % is set by controls: 0 for no effect and ±100 for the full control effect
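GCN5L2 (20 nM) in 50mM HEPES pH 7.5, 0.1mM EDTA, 0.01% Tween-20 preincubated 15 min with compounds at room temperature. Reaction started with H3(1-25) 75uM, acetyl-CoA 70uM, ThioGlo1 50uM; CoA-thiol fluorescence (Ex340/Em540) read at 0 and 20 min.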
Rango complex inh = qHTS Assay for Inhibitors of Rango (Ran-regulated importin-beta cargo) - Importin beta complex formation; Rango CFP/YFP FRET sensor + importin beta, 45 min; Potency, µM (series often up to 92.2 µM), for inactives: top-dose inhibition of complex formation; hit rate 0.031% among 340,000; calls by dose curve;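 note: potency is the fitted concentration of half-maximal effect; 0% = DMSO wells and 100% = buffer wells lacking importin beta; nearly all actives have a fitted effect of over 15% in size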
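FRET biosensor (snurportin 1 IBB flanked by EYFP and cerulean), 50 nM, with compound 5 min, then 0.125 microM importin beta in PBS, 1 mM DTT, 0.02% Tween-20, 0.1% BSA. CFP/YFP ratio read after 45 min at room temperature; pre-read flags interference.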
PLK1 PBD inh = qHTS for Inhibitors of PLK1-PDB (polo-like kinase 1 - polo-box domain): Primary Screen. Serine/threonine-protein kinase PLK1 (Homo sapiens), P53350. Plk1 PBD binding of FITC phosphopeptide, fluorescence polarization. Potency, µM, inactives show max response, negative = inhibition, usual class: inhibitors. hit rate 2.8% among 360,000. AID 720504, 2013; note: potency is the fitted concentration of half-maximal effect; series mostly up to about 57 µM; % is set by controls: 0 for no effect and ±100 for the full control effect; nearly all actives have a fitted effect of over 65% in size
Rango dissoc inh = qHTS Assay for Inhibitors of RanGTP induced Rango (Ran-regulated importin-beta cargo) - Importin beta complex dissociation. hit rate 0.071% among 340,000. Biochemical FRET Rango-importin beta, RanGTP-induced dissociation. Potency, µM (top dose mostly 46.1 µM), inactives show top-dose activity change, negative = inhibition. Snurportin-1 (Homo sapiens) + GTP-binding nuclear protein Ran (Homo sapiens) + Importin …; calls by dose curve; note: potency is the fitted concentration of half-maximal effect; % of control where 0% means no effect; nearly all actives have a fitted effect of over 45% in size
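Compounds preincubate 5 min with complex of recombinant Rango and importin beta in PBS with 1 mM DTT. Ran (0.6 uM) loaded with 2 mM GTP plus 0.2 uM RCC1 starts dissociation; FRET is recorded 45 min later.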
The depositor's hits bear a star; ? = inconclusive; nt = not tested or not shown; [ ] = dose if it differs, or a comment. Unless noted, calls come from the whole dose curve; as a rule, active = well fitted curve in the direction sought with a large enough effect; inconclusive = small, poorly fitted or top-dose-only effect, or another doubt; inactive = no such curve, though single readings can be large; an effect the other way counts as inactive or inconclusive.

SMILES	PI5P4Ka inh	VDR inh	KAT2A inh	Rango complex inh	PLK1 PBD inh	Rango dissoc inh
Oc1ccc(C2CNCCc3c2cc(O)c(O)c3Cl)cc1 (stereo not drawn)	4.9	1.6%	-6.9%	8.8%	-18.5%	?
C=C1c2ccccc2O[C@H](C(=O)OCC)C1OC (mixture of isomers)	nt	?	1.0%[88.6 µM]	nt	nt	nt
CCOc1ccc(C(=O)Nc2nnc(S(=O)(=O)N(CC)c3ccccc3C)s2)cc1	nt	2.9%	-2.5%	nt	nt	nt
COC(=O)c1ccc(OCC2c3cc(OC)c(OC)cc3CCN2C(=O)c2cccc(C)c2)cc1 (stereo not drawn)	nt	10.8%	-14.5%	nt	nt	nt
Cc1c(N2C(=O)/C(=C\C3CC=CCC3)SC2=S)c(=O)n(-c2ccccc2)n1C (stereo not drawn)	-20.6	50.1µM*	-10.5%	0.6%	?	8.4%
Cc1ccccc1S(=O)(=O)N1C(c2ccc(Cl)c(Cl)c2)CC=C(C(=O)O)C1c1cccc(Br)c1 (stereo not drawn)	?	nt	nt	nt	23.8µM*	nt
Cc1sc2nc(CC(=O)NN)[nH]c(=O)c2c1C	-8.4	-6.0%	-3.3%	0.3%	16.8µM*	-6.6%
Cc1cc2n(n1)CCC(=O)N2Cc1ccc(C(=O)Nc2ccc(F)cc2F)cc1	nt	1.5%	-3.6%	nt	nt	nt
Cc1ccc(O)c(-c2n[nH]c3c2C(c2ccccc2F)N(Cc2ccco2)C3=O)c1 (stereo not drawn)	nt	3.7%	-6.8%	nt	nt	nt
CC1=CSC2=NS(=O)(=O)CCN12	-3.3	-26.5%	2.8%	1.3%	23.8µM*	-13.5%
CN1CCC(=O)N(C(CSc2ccc(Br)cc2)c2ccccc2)CC1 (stereo not drawn)	nt	-9.4%	nt	nt	nt	nt
CCc1ccc(NC(=O)Cn2c(=O)n(Cc3ccco3)c(=O)c3cccnc32)cc1	nt	-13.9%	-7.7%	nt	nt	nt
CCCCN(CC)C(=O)/C=C/c1cccc([N+](=O)[O-])c1	-5.8	3.9%	-8.8%	0.2%	26.7µM*	16.8%
CCOC(=O)C1=C(C)N(CCCC(=O)O)C(=O)NC1c1ccc2ccccc2c1 (stereo not drawn)	-74.9*	-5.3%	nt	-0.7%	6.7%	18.5%
COc1ccc(C(=O)NC2CC(C)(C)Cc3c2cnn3-c2ccccc2)cc1OC (stereo not drawn)	-0.7	-4.2%	-27.3%	2.6%	-7.1%	1.8%
CCN(CC)C(=S)SCC(=O)c1ccc(F)cc1	-1.2	3.3%	-4.0%	3.5%	29.9µM*	8.8%
O=[N+]([O-])c1cc(Br)c(O)c(/C=N/Nc2nnnn2-c2cccc3ccccc23)c1	nt	?	?	?	13.4µM*	?
CCCc1nnc(NC(=O)CS(=O)(=O)c2ccccc2)s1	-5.9	-9.1%	-2.8%	-2.8%	-29.1%	6.6%
CCCCN1CCC[C@@H]1CNC(=O)c1cc(C#N)c2ccccc2c1OC	nt	-29.1%	-10.5%	nt	nt	nt
O=C(C1CCCN(c2ncnc3c2nc2n3CCCCC2)C1)N1CCN(c2ccc(F)cc2)CC1 (stereo not drawn)	-6.1	-8.7%	-14.8%	-1.9%	26.7µM*	-1.9%
CC(=O)c1sc(NC(C)c2ccccc2)nc1C (stereo not drawn)	4.2	17.4%	-3.2%	1.3%	-1.5%	-4.9%
CCc1ccc(S(=O)(=O)/N=C2\C=C(Nc3cccc(C(=O)O)c3)C(=O)c3ccccc32)cc1	-27.0	-6.5%	-8.4%	0.4%	37.7µM*	-3.8%
CCCCNC(=O)c1sc2ncnc(N3CCc4ccccc4C3)c2c1C	nt	?	0.9%	2.6%	26.7µM*	1.8%
Cc1ccc(/C=C/C(=O)O)cc1S(=O)(=O)N(CCO)CCO	-59.0*	15.2%	-5.2%	4.9%	-8.1%	9.8%
O=C(c1ccccc1)N1N=C(c2ccccc2)CC1c1ccccc1O (stereo not drawn)	-25.9	?	-17.7%	0.2%	3.36µM*	11.3%
SMILES	PI5P4Ka inh	VDR inh	KAT2A inh	Rango complex inh	PLK1 PBD inh	Rango dissoc inh
CCC(C)n1c(=O)c2sccc2n2c(CCCC(=O)Nc3ccc(F)cc3)nnc12 (stereo not drawn)	nt	2.5%	-6.3%	nt	nt	nt
Cc1ccc(NC(=O)NC(=O)CN2CCC(C(N)=O)CC2)c(C)c1	2.1	?	2.9%	7.0%	-19.9%	9.6%
NC(=O)c1cccnc1Oc1cccc(Cl)c1	-5.0	?	-5.3%	?	26.7µM*	16.6%
Cn1c(SCC(=O)NC2CCS(=O)(=O)C2)nc2ccccc21 (stereo not drawn)	6.8	10.5%	-0.3%	-0.9%	-14.6%	-1.7%
CCC(=O)OC1(C)C(=O)C=C2C=C(CCCC(=O)OC)OC=C2C1=O (stereo not drawn)	?	?	nt	?	?	-9.7%
COc1ccc(-c2cnc(C)o2)cc1S(=O)(=O)Nc1ccc(C)c(N(C)C)c1	nt	2.0%	19.2%	nt	nt	nt
O=C(O)CCc1nn2c3ccccc3n(CC(=O)O)c2nc1=O	-3.2	37.6%	9.5%	-0.2%	-15.1%	3.8%
CCOC(=O)Cc1csc(NS(=O)(=O)c2ccc(F)cc2)n1	-26.9	-16.7%	15.6%	2.0%	21.2µM*	3.1%
COc1ccc(Cn2cc(S(=O)(=O)c3ccc(C)cc3)c(=O)c3cc(F)ccc32)cc1	nt	9.4%	-1.8%	nt	nt	nt
CCOC(=O)c1cc(C)n(CC2CCC(C(=O)Nc3ccc(C)cc3)CC2)c1C (stereo not drawn)	nt	7.4%	-5.0%	nt	nt	nt
COc1ccccc1N1CCN(S(=O)(=O)c2c(C)sc3ncn(CC(=O)N(C)c4ccc(Cl)cc4)c(=O)c23)CC1	nt	-8.9%	-1.8%	nt	nt	nt
C=CCn1c(SC(F)F)nc2scc(-c3ccco3)c2c1=O	11.2	?	-18.7%	-3.0%	-11.3%	3.6%
CCCNC(=O)c1ccc(CN2CCc3ccccc3C2)cc1	-9.8	-0.5%	-2.2%	7.8%	-7.2%	7.0%
O=C1c2ccccc2C(=O)N1/N=C/c1ccc(O)c(O)c1O	-55.2*	79.4µM*	-14.5%	?	13.4µM*	-6.9%
COC(=O)c1ccc(NC(=O)CSc2nc(=O)[nH]c3c2CCCC3)cc1	nt	0.0%	0.3%	nt	nt	nt
O=C(CSc1nc(-c2ccccc2)nc2c1Cc1ccccc1O2)Nc1ccc(C(=O)O)cc1	-63.2*	-14.6%	28.2µM*	?	21.2µM*	?
Nn1c(SCC(=O)Nc2ccc3c(c2)OCCO3)nnc(CCC(=O)O)c1=O	?	?	-2.9%	-3.3%	3.36µM*	-9.9%
Cc1ccn2c(=O)c(C(=O)NCCc3ccccc3)c(O)nc2c1	nt	-7.6%	0.5%	nt	nt	nt
